In all, about 1,300 sequences were measured (“log fluorescence intensity”: median about 8.3, highest 2% from about 12 on). The sample as a whole holds a higher share of the highest values than the screen did.

The target in the assay is T1, ETS1 (Homo sapiens, UniProt P14921 1-441).
T1 sequence: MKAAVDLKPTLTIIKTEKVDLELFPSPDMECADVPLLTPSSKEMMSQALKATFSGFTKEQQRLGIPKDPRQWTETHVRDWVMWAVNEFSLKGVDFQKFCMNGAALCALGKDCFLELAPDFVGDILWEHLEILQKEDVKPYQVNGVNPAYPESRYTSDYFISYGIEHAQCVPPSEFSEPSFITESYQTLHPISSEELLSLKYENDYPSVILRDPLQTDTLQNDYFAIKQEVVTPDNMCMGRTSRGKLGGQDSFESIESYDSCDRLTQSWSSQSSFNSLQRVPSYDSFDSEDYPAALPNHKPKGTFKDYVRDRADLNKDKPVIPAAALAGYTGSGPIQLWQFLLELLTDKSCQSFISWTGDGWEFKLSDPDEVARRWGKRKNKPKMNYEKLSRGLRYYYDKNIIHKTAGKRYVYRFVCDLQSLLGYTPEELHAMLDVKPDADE
Description: custom PBM; custom protein-binding microarray; buffer, salt, pH and temperature not stated; high values mean tight binding. To be noted: dsDNA, one strand shown.
On to “GGAAAAAGGCCCATGGTAACACCGGAAGTGGGCTTAGTCTTGATTCGCTTGACGCTGCTG”, for which the binding signal was 11.9 log fluorescence intensity.
With “CGGAAGTGTCGTAAACGTCGGATATCCGGTACTTCTGTCTTGATTCGCTTGACGCTGCTG” the figure was 11.8 log fluorescence intensity; with “CGGAAGTGTCGTAAACGTCGTATATCCGGTTCTTCTGTCTTGATTCGCTTGACGCTGCTG”, 11.8 log fluorescence intensity.
With “GGAAAAAGGCCCAGGGTAACAGCGGAAGTGGGCTTAGTCTTGATTCGCTTGACGCTGCTG” the figure was 10.2 log fluorescence intensity; with “CGGAAGTGTCGTAAACGTCGGATATCCGGCTCTTCTGTCTTGATTCGCTTGACGCTGCTG”, 10.7 log fluorescence intensity.
For “AGAAAAAGGCCCAGGGTAACACCGGAAGTGGGCTTAGTCTTGATTCGCTTGACGCTGCTG”, the binding signal is 11.9 log fluorescence intensity.
Take “GCTGCTGCGGTGCATACCCCACCAGATGTGACCCCGGTCTTGATTCGCTTGACGCTGCTG”: the binding signal is 8.36 log fluorescence intensity.
With “GGAAAAAGGCCCAGGGTAACACCTGAAGTGGGCTTAGTCTTGATTCGCTTGACGCTGCTG” the figure was 8.36 log fluorescence intensity.
As for “CAGCATAGGACTTGTTCCCTGAAGCAATTGATAACCGTCTTGATTCGCTTGACGCTGCTG”, the figure is 8.34 log fluorescence intensity; as for “GCTGCTGCGCTGCATACCCCACCGGATGTGACCCCGGTCTTGATTCGCTTGACGCTGCTG”, 10.1 log fluorescence intensity; as for “CTGGGACTTGAACCAACTCTGCCACGTGGGTCGTTTGTCTTGATTCGCTTGACGCTGCTG”, 8.34 log fluorescence intensity.
As for “TGTCGGGTAAGGGAATGTAGATCACTTGAATGAAAAGTCTTGATTCGCTTGACGCTGCTG”, the figure is 8.32 log fluorescence intensity; as for “GCTGCTGCGGTGCATACCCCACCGGATGTGACCCCTGTCTTGATTCGCTTGACGCTGCTG”, 10.1 log fluorescence intensity; as for “CACAATTTTTATAGTAATGTAGCACGCGTAACTCCTGTCTTGATTCGCTTGACGCTGCTG”, 8.41 log fluorescence intensity.
For the sequence “TAAAGGGAAGACGGTTGTGGTAGTTCCGGGTATTACGTCTTGATTCGCTTGACGCTGCTG”, the binding signal was 8.47 log fluorescence intensity.
As for “CACAATTTTTACAGTAATGGAGCACGCGTAACTCCTGTCTTGATTCGCTTGACGCTGCTG”, the figure is 8.32 log fluorescence intensity.
With “TAAAGGGAAGACGGTTGTGGTAGTTCCGGGTATTAGGTCTTGATTCGCTTGACGCTGCTG”, the binding signal is 8.47 log fluorescence intensity.
With “GGAAAAAGGCCCAAGGTAACACCGGAAGTGGGCTTAGTCTTGATTCGCTTGACGCTGCTG” the figure was 12.1 log fluorescence intensity; with “TCCGGCTACCAGCTGCACCCACTTCAGGCCTTGTAGGTCTTGATTCGCTTGACGCTGCTG”, 8.44 log fluorescence intensity.
As for “CGGAAGTGTCGTAAACGGCGGATATCCGGTTCTTCTGTCTTGATTCGCTTGACGCTGCTG”, the figure is 12.4 log fluorescence intensity; as for “CAGCATAGGACTTCGTCCCTGAAGCAATTGATAACCGTCTTGATTCGCTTGACGCTGCTG”, 8.36 log fluorescence intensity.
As for “CGGAAGTGTCGTAAGCGTCGGATATCCGGTTCTTCTGTCTTGATTCGCTTGACGCTGCTG”, the figure is 11.7 log fluorescence intensity; as for “GGAAAAAGGCCCAGGGTAACACCGGAAATGGGCTTAGTCTTGATTCGCTTGACGCTGCTG”, 11.5 log fluorescence intensity.
For the sequence “CGGAATTGTCGTAAACGTCGGATATCCGGTTCTTCTGTCTTGATTCGCTTGACGCTGCTG”, the binding signal was 12.2 log fluorescence intensity.
In the case of “TAAACGGAAGACGGTTGTGGTAGTTCCGGGTATTAAGTCTTGATTCGCTTGACGCTGCTG”, the binding signal was 10.1 log fluorescence intensity.
With “GCTTCTGCGGTGCATACCCCACCGGATGTGACCCCGGTCTTGATTCGCTTGACGCTGCTG” the figure was 10.3 log fluorescence intensity; with “GATTAATTTCTGCCCTTATTCGCACGTGCAATAACAGTCTTGATTCGCTTGACGCTGCTG”, 8.3 log fluorescence intensity.
Turning to “GGAAAAAGGCCTAGGGTAACACCGGAAGTGGGCTTAGTCTTGATTCGCTTGACGCTGCTG”, the binding signal is 12.1 log fluorescence intensity.
Regarding “GATTAATTCCTGCCCTTATTCGCACGTGCCATAACAGTCTTGATTCGCTTGACGCTGCTG”, the binding signal was 10.3 log fluorescence intensity.
With “TCCTGCTACCAGCTCCACCCACTTCAGGCCTTGTAGGTCTTGATTCGCTTGACGCTGCTG” the figure was 8.42 log fluorescence intensity.
As for “GTGTATAGGAACCCATCCAACACACGTGTTAAAATGGTCTTGATTCGCTTGACGCTGCTG”, the figure is 8.33 log fluorescence intensity; as for “TCCGCCTACCAGCTCCACCCACTTCAGGCCTTGTAGGTCTTGATTCGCTTGACGCTGCTG”, 8.47 log fluorescence intensity; as for “CGGAAGTGTCGTAAACGTCGGATACCCGGTTCTTCTGTCTTGATTCGCTTGACGCTGCTG”, 8.31 log fluorescence intensity.
Consider “CAGCATAGGACTTCTTCCCTGAACCAATTGATAACCGTCTTGATTCGCTTGACGCTGCTG”, for which the binding signal was 8.33 log fluorescence intensity.
As for “TAAAGGGAAGACGGTAGTGGTAGTTCCGGGTATTAAGTCTTGATTCGCTTGACGCTGCTG”, the figure is 8.7 log fluorescence intensity; as for “GCTGCTGCGGTGCATAACCCACCGGATGTGACCCCGGTCTTGATTCGCTTGACGCTGCTG”, 10.4 log fluorescence intensity.
In the case of “CACAATTTTTACAGTAATGTAGCACGCGTAAATCCTGTCTTGATTCGCTTGACGCTGCTG”, the binding signal is 8.32 log fluorescence intensity.
As for “TAAAGGGAAGACGGTTGTGGTAGTTCCGGGCATTAAGTCTTGATTCGCTTGACGCTGCTG”, the figure is 8.59 log fluorescence intensity; as for “TAAAGGGAAGACGGTTGTGGTAGTTCCGGGTATTCAGTCTTGATTCGCTTGACGCTGCTG”, 8.52 log fluorescence intensity.
With “TACTGACTTATATATGCGAGTGCACATGAATAGACCGTCTTGATTCGCTTGACGCTGCTG” the figure was 8.33 log fluorescence intensity.
With “CGGAAGTGTCGTAAACGTCGGATCTCCGGTTCTTCTGTCTTGATTCGCTTGACGCTGCTG” the figure was 8.47 log fluorescence intensity; with “AATTAATTTCTGCCCTTATTCGCACGTGCCATAACAGTCTTGATTCGCTTGACGCTGCTG”, 8.33 log fluorescence intensity.
“TCCGGCTACCAGCTTCACCCACTTCAGGCCTTGTAGGTCTTGATTCGCTTGACGCTGCTG”: the binding signal was 8.4 log fluorescence intensity.
In the case of “GCTGCTGCGGTGCATACCCCACCGGAAGTGACCCCGGTCTTGATTCGCTTGACGCTGCTG”, the binding signal is 11 log fluorescence intensity.
With “GCTGCAGCGGTGCATACCCCACCGGATGTGACCCCGGTCTTGATTCGCTTGACGCTGCTG” the figure was 10.4 log fluorescence intensity.
“TAAAGGGAAGACGGTTGTGGTAGTTACGGGTATTAAGTCTTGATTCGCTTGACGCTGCTG”: the binding signal was 8.37 log fluorescence intensity.
As for “GTGTATAGGATCCCATCCAACACACGTGTTAAAATGGTCTTGATTCGCTTGACGCTGCTG”, the figure is 8.35 log fluorescence intensity.
As for “GCTGCTGCGGTGCATACCCCACCGGACGTGACCCCGGTCTTGATTCGCTTGACGCTGCTG”, the figure is 8.55 log fluorescence intensity; as for “TAAAGGGAAGACGGCTGTGGTAGTTCCGGGTATTAAGTCTTGATTCGCTTGACGCTGCTG”, 8.35 log fluorescence intensity; as for “TCCGGCTACCAGCTCCACCCACTTCAGGCCTTGTAGGTCTTGATTCGCTTGACGCTGCTG”, 8.36 log fluorescence intensity.
“TACTGACTTATAGATGCGAATGCACATGAATAGACCGTCTTGATTCGCTTGACGCTGCTG”: the binding signal is 8.45 log fluorescence intensity.
As to “TAAAGCGAAGACGGTTGTGGTAGTTCCGGGTATTAAGTCTTGATTCGCTTGACGCTGCTG”, the binding signal was 8.48 log fluorescence intensity.
As for “CACAATTTTTACAGTAGTGTAGCACGCGTAACTCCTGTCTTGATTCGCTTGACGCTGCTG”, the figure is 8.33 log fluorescence intensity; as for “GCTGCTGCGGTGCATACCCCCCCGGATGTGACCCCGGTCTTGATTCGCTTGACGCTGCTG”, 8.71 log fluorescence intensity.
With “GTGTATAGGATCCCATCCAACACACGCGTTAAAATGGTCTTGATTCGCTTGACGCTGCTG” the figure was 8.37 log fluorescence intensity; with “GGAAAAAGGCCCAGGGTATCACCGGAAGTGGGCTTAGTCTTGATTCGCTTGACGCTGCTG”, 11.4 log fluorescence intensity.
As for “GGAAAAAGGCCCCGGGTAACACCGGAAGTGGGCTTAGTCTTGATTCGCTTGACGCTGCTG”, the figure is 12.6 log fluorescence intensity.
With “TGAAAAAGGCCCAGGGTAACACCGGAAGTGGGCTTAGTCTTGATTCGCTTGACGCTGCTG”, the binding signal is 11.8 log fluorescence intensity.
Consider “TACTGACTTATATATGCGAATGCACATCAATAGACCGTCTTGATTCGCTTGACGCTGCTG”, for which the binding signal was 8.32 log fluorescence intensity.
As for “TGTCGGGTAAGGGAATGTAGATCACGTGAATGTAAAGTCTTGATTCGCTTGACGCTGCTG”, the figure is 8.34 log fluorescence intensity.
In the case of “GCTGCTGCGGTGCATACCCCACCGGATGTGACCCAGGTCTTGATTCGCTTGACGCTGCTG”, the binding signal was 10.3 log fluorescence intensity.
As for “GTGTATAGGATCCCATCGAACACACGTGTTAAAATGGTCTTGATTCGCTTGACGCTGCTG”, the figure is 8.36 log fluorescence intensity.
As for “GGAAAAAGGCCCAGGCTAACACCGGAAGTGGGCTTAGTCTTGATTCGCTTGACGCTGCTG”, the binding signal is 12.1 log fluorescence intensity.
With “GCTGCTGCGGTGCGTACCCCACCGGATGTGACCCCGGTCTTGATTCGCTTGACGCTGCTG” the figure was 9.93 log fluorescence intensity; with “CCTGCTGCGGTGCATACCCCACCGGATGTGACCCCGGTCTTGATTCGCTTGACGCTGCTG”, 10.4 log fluorescence intensity.
As for “TACTGACATATATATGCGAATGCACATGAATAGACCGTCTTGATTCGCTTGACGCTGCTG”, the figure is 8.43 log fluorescence intensity; as for “GGAAAAAGGCCCAGGGTAACACCGGAAGTGGGCTTTGTCTTGATTCGCTTGACGCTGCTG”, 12.1 log fluorescence intensity.
As to “CAGCATAGGACTTCTTCCCTGAAGCAATTGATAACCGTCTTGATTCGCTTGACGCTGCTG”, the binding signal was 8.39 log fluorescence intensity.
With “GGAAAAAGGCCCAGGGTAACACCGGAAGTGGGCTTAGTCTTGATTCGCTTGACGCTGCTG” the figure was 12 log fluorescence intensity.
With “GGAAAAAAGCCCAGGGTAACACCGGAAGTGGGCTTAGTCTTGATTCGCTTGACGCTGCTG” the figure was 12.1 log fluorescence intensity.
Take “CAGCATAGGACTTCCTCCCTGAAGCAATTGATAACCGTCTTGATTCGCTTGACGCTGCTG”: the binding signal is 12.7 log fluorescence intensity.
With “CGGAAGTGTCGTAAACGACGGATATCCGGTTCTTCTGTCTTGATTCGCTTGACGCTGCTG” the figure was 12.4 log fluorescence intensity.
Turning to “CGGAAGAGTCGTAAACGTCGGATATCCGGTTCTTCTGTCTTGATTCGCTTGACGCTGCTG”, the binding signal was 11.8 log fluorescence intensity.
“GGAAAAAGGCCCAGGGGAACACCGGAAGTGGGCTTAGTCTTGATTCGCTTGACGCTGCTG”: the binding signal is 12.1 log fluorescence intensity.
As for “GGAAAAAGGCCAAGGGTAACACCGGAAGTGGGCTTAGTCTTGATTCGCTTGACGCTGCTG”, the figure is 12 log fluorescence intensity; as for “GGTAAAAGGCCCAGGGTAACACCGGAAGTGGGCTTAGTCTTGATTCGCTTGACGCTGCTG”, 11.9 log fluorescence intensity.
As for “CTGGGACTTGACCCAACTCTGCCACGTGGGTCGATTGTCTTGATTCGCTTGACGCTGCTG”, the figure is 8.33 log fluorescence intensity.
As for “GGAAAAAGGCCCAGGGTAACACCGGAAGTGGGCTTCGTCTTGATTCGCTTGACGCTGCTG”, the figure is 12.1 log fluorescence intensity.
As to “CAGCATAGGACTTCTTCCCTGAAGGAATTGATAACCGTCTTGATTCGCTTGACGCTGCTG”, the binding signal was 8.32 log fluorescence intensity.
For the sequence “TTAAGGGAAGACGGTTGTGGTAGTTCCGGGTATTAAGTCTTGATTCGCTTGACGCTGCTG”, the binding signal was 8.48 log fluorescence intensity.
As for “CGGAAGTGTCGTAAACGTCTGATATCCGGTTCTTCTGTCTTGATTCGCTTGACGCTGCTG”, the figure is 11.8 log fluorescence intensity.

For the origin of these results see article PMC6602471.
